From PubChem
Rab9 prom act: Rab9 promoter activation; Huh7 Rab9 promoter-luciferase reporter, luminescence, 24 h; Potency, µM (titrated, usually from 9.22 µM), without a hit: at the top dose activation, negative = inhibition, usual class: activators; 2.8% of 320,000 active; further: % of control where 0% means no effect; nearly all actives have a fitted effect of over 60% in size
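Huh7 cells stably carrying Rab9 promoter–luciferase reporter, plated 1500 cells/well, compound added after 2 h and incubated 24 h at 37 °C; luciferase luminescence then read after 10 min with detection reagent.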
NPC1 promoter act: NPC1 promoter activation. Huh7 NPC1 promoter luciferase reporter, 24 h. Potency, µM (doses to about 9.22 µM), for inactives: top-dose activation, usual class: activators. 2.4% of 320,000 active. AID 485313; further: % of control where 0% means no effect; nearly all actives have a fitted effect of over 60% in size
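In 1536-well qHTS, Huh7 cells harboring an NPC1 promoter–luciferase construct received compound for 24 h; activation was quantified by luminescence following luciferase reagent addition.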
KinaseGlo FLuc: Kinase-Glo luciferase inhibition (counter-screen) | Q27757 | Kinase-Glo luciferase, ATP luminescence, 8 min | Potency, µM (top dose mostly 38.3 µM), inactives show at the top dose activity change, negative = inhibition, hits mostly inhibitors | 0.28% of 200,000 active; further: on the % scale 0 is the no-effect control and ±100 the full control effect; nearly all actives have a fitted effect of over 60% in size
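Compound is pinned into ATP-containing buffer (10 uM ATP, imidazole pH 7.2, 7 mM MgCl2). Kinase-Glo luciferase reagent is then added. Light output is recorded following an 8-min room-temperature incubation.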
FLuc counter: counter-screen for miR-21 project: firefly luciferase inhibitors or activators; P08659; purified FLuc, Km substrates, luminescence inhibition; Potency, µM (doses to about 57.5 µM), for inactives: at the highest dose activity change, negative = inhibition, most hits filed as inhibitors; 6.9% of 360,000 active;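 further: plate controls were vehicle for no effect and reference inhibitor for full effect; nearly all actives have a fitted effect of over 55% in size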
Target sequence (P08659 whole entry, looked up): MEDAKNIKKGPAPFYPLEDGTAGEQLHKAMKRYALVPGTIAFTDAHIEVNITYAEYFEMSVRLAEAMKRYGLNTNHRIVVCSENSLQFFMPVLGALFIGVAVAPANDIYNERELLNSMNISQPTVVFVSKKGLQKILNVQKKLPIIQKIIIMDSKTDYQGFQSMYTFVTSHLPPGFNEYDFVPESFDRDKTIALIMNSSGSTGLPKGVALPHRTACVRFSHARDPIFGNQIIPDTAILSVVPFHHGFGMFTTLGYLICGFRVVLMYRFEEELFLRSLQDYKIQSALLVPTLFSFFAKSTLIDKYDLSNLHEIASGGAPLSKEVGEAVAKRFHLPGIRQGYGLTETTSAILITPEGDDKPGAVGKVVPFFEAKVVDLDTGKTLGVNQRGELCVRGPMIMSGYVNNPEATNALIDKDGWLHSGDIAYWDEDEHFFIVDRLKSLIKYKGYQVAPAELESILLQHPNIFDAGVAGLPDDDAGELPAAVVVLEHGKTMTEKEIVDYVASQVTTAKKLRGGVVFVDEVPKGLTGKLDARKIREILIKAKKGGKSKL
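Biochemical qHTS of compounds, final roughly 60 µM downward over six points, against 10 nM purified firefly luciferase using Km concentrations of substrates (10 uM D-luciferin, 10 uM ATP) in Tris acetate pH 7.5 buffer; luminescence output.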
ELG1 genotox: induces genotoxicity in HEK293T cells with luciferase-tagged ELG1. HEK293T ELG1-luciferase reporter, luminescence, 16 h. 1.3% of 330,000 active. Potency, µM (series often up to 46 µM), without a hit: top-dose activity change, positive = activation, actives largely listed as activators; further: % of control where 0% means no effect; nearly all actives have a fitted effect of over 60% in size
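16 hr compound incubation (37 °C, 5% CO2) of HEK293T cells carrying luciferase-tagged ELG1; luciferase then measured by ONE-Glo luminescence after 30 min at RT.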
SMN2 splice enh: enhancers of SMN2 splice variant expression | HEK293 SMN2-luciferase splicing reporter, luminescence, 30-36 h | Potency, µM (doses to about 46.1 µM), inactives show top-dose activity change, positive = activation, most hits filed as activators | 2.8% of 210,000 active | AID 1458; further: % of control where 0% means no effect; nearly all actives have a fitted effect of over 55% in size
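qHTS luciferase splicing reporter: luminescence rises when SMN2 exon 7 is included in transfected HEK293 cells. Compound exposure lasted 30-36 h at 37C, with 4.5 mM final sodium butyrate as control, followed by a ONE-Glo read.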
* marks the source's active call; other numbers are inactive results; ? = inconclusive; . = no result shown; [ ] = remark or other dose. Most compounds without a hit are left out; they make up all but 7.5% or so of the library. The call rests on the fitted dose curve; in most records, active means well fitted curve in the direction sought with a large enough effect; inconclusive means small, poorly fitted or top-dose-only effect, or another doubt; inactive means no such curve, though single readings can be large; an effect the other way counts as inactive or inconclusive. Potency means the concentration at half of the fitted maximal effect.

SMILES | Rab9 prom act | NPC1 promoter act | KinaseGlo FLuc | FLuc counter | ELG1 genotox | SMN2 splice enh
O=C(O)/C=C\C(=O)Nc1ccccc1C#Cc1ccc(Br)cc1 | 16% | -1% | 2% | 27µM* | 13% | -5%
COc1ccc2[nH]c3c(NCCC4=CCCCC4)ncnc3c2c1 | -16% | -23% | -2% | 11µM* | -3% | -34%
COc1ccc(-c2csc(NC(=O)C3CCCO3)n2)cc1 (stereo unspecified) | 4µM* | ? | 1% | 21µM* | ? | 3%
COc1ccc(NC(=O)c2cc3ccccn3n2)cc1 | ? | 1µM* | -25% | 2.1µM* | 1.2µM* | 6.3µM*
O=[N+]([O-])c1ccc(O)c(N=Cc2sc3ccccc3c2O)c1 | -17% | 15% | -23% | 11µM* | 13% | -77%
COc1cc(CO)ccc1OCC(=O)N1CCc2ccccc21 | 26% | 16% | . | -6% | 15% | .
C(=N\N=C\c1cccs1)/c1cccs1 | 2µM* | ? | -17% | 2.1µM* | 6% | ?
CC(C)C[C@@H](CC(=O)N[C@@H](CCCN)CC(=O)N[C@@H]1CCNC[C@H]1C(=O)N[C@H](CC(=O)N[C@@H](CCC(=O)O)CC(=O)O)Cc1c[nH]c2ccccc12)NC(=O)[C@@H]1CCCC[C@H]1N | . | . | 2% | . | . | 7%
Cc1ccccc1-c1nc2sc3c(c2c(=O)n1N)CCCC3 | 23% | 18% | -2% | 6.7µM* | 2.9µM* | -60%
COc1cc(/C=C2\C(=O)N(C)C(=S)N2C)ccc1O | -5% | 0% | 0% | -13% | -2% | 7%
CCOC(=O)c1c(/N=C/N(C)C)sc(/C=N/Nc2ccccc2)c1-c1ccccc1 | 0% | 5% | -4% | -4% | 2% | 3%
O=C(O)c1cccc(NC(=O)c2ccc(CN3C(=O)c4ccccc4C3=O)cc2)c1 | 8% | 2% | . | 12µM* | 0% | .
COc1ccc(OCC(=O)N(Cc2cccc(OC)c2)C2CCS(=O)(=O)C2)cc1 (stereo unspecified) | . | . | . | 2% | . | 5%
CC(=C/c1ccc(C(C)C)cc1)/C=N/NC(=O)CSc1ccccn1 | 2.8µM* | ? | -2% | ? | ? | 3%[1.84 µM]
CCOc1ccc(/C=N/NC(=O)c2ccoc2C)cc1OC | 3.5µM* | ? | . | ? | 18µM* | .
Oc1ccc(Nc2nc(-c3ccc4ccccc4c3)cs2)cc1 | ? | ? | -3% | 1.1µM* | ? | 25%
CCOC(=O)/C(=C/Nc1ccc(F)cc1)[N+](=O)[O-] | -5% | -1% | . | 6% | -1% | .
CNc1nc(-c2ccc3c(c2)CCN3C(=O)CC(C)(C)C)c(C)s1 | -2% | -10% | 1% | 2% | -5% | .
Nc1nccc(-c2cc(-c3ccc(Cl)cc3Cl)no2)n1 | 0.32µM* | 0.35µM* | . | 0.67µM* | ? | .
O=C(O)/C(=C1\OC(=O)c2ccccc21)c1ccccc1 | -3% | -5% | 4% | 27µM* | 1% | 14%
COc1ccccc1CNC(=O)CCNS(=O)(=O)c1ccc2c(c1)CCCC(=O)N2 | . | . | . | 6% | . | .
O=C(Nc1ccc(C(=O)O)cc1)/C(=C/c1ccc2c(c1)OCO2)NC(=O)c1cccc(Br)c1 | 1% | 1% | -1% | -4% | 0% | 12%
O=c1c2ccccc2nc(-c2ccco2)n1-c1nc2ccccc2s1 | 5% | 7% | 2% | 15µM* | 6% | -14%
CCC(NC(=O)c1cc(COc2ccc(Cl)cc2OC)on1)c1ccncc1 (stereo unspecified) | 4µM* | 3.5µM* | . | 4.8µM* | ? | .
Cc1nc2ccc(NS(=O)(=O)c3ccc(F)c(F)c3)cc2s1 | -11% | -2% | . | 0% | -1% | .
SMILES | Rab9 prom act | NPC1 promoter act | KinaseGlo FLuc | FLuc counter | ELG1 genotox | SMN2 splice enh
O=C(Nc1ccc2c(c1)OCO2)c1ccc(Cl)cc1Cl | -3% | 0% | . | -2% | 6% | .
COc1ccc(-c2ccc(SCC(=O)Nc3cccc(C(C)=O)c3)nn2)cc1OC | 30% | 23% | -12% | 6µM* | -15% | .
Cc1ccc(NC(=O)C(Cc2ccccc2)NS(=O)(=O)c2ccc3c(c2)oc(=O)n3C)cc1F (stereo unspecified) | . | . | . | -3% | . | 5%
Cc1ccc(N=Nc2c(O)n(CN3CCOCC3)c3ccccc23)cc1 | 0.4µM* | 1.4µM* | -6% | 2.7µM* | 3.7µM* | 22µM*
O=[N+]([O-])c1cccc(/C=N/Nc2nnc(-c3ccccc3)c(-c3ccccc3)n2)c1 | 0% | 0% | 0% | 0% | -2% | -7%
O=C(O)CCCn1c(O)c(C=C2N=c3ccccc3=N2)sc1=S | -5% | -10% | . | 6µM* | 11% | .
Cc1ccc(CNC(=O)c2sc3nc(-c4ccc(F)cc4)ccc3c2N)cc1 | . | . | . | -7% | . | 5%
CCOc1ccc2nc3sc(C(=O)N4CCN(C)CC4)c(N)c3cc2c1 | 25% | -3% | 0% | 11µM* | ? | 17%
CCN1C(=S)SC(=O)C1=C1C=C(C)N(CCOC)C(C)=C1 | 0.79µM* | 0.4µM* | 0% | 2.4µM* | 1.6µM* | ?
COc1ccc(-c2csc(NC(=O)c3ccc(N4C(=O)CCC4=O)cc3)n2)cc1 | -9% | -8% | 0% | 0% | 0% | 3%
Cc1ccc(Nc2nnc(-c3ccc4c(c3)OCO4)o2)c(C)c1 | ? | ? | -6%[7.66 µM] | 8.5µM* | ? | 10%[9.22 µM]
COc1ccc(CCNC(=O)c2[nH]c(C)c(C(C)=O)c2C)cc1OC | 3% | 2% | 4% | 6% | -1% | ?
O=C(Nc1ccc(Br)cc1)N1CCCCC1 | ? | ? | -10% | 15µM* | 14% | ?
Cc1ccccc1Cn1c(SCc2ccc(C(=O)N3CCCCC3)cc2)nc2ccncc21 | . | . | . | ? | . | -64%
CCOc1ccc(-n2c(=O)c3c(C)c(C)sc3n(CC(=O)C(C)(C)C)c2=O)cc1 | . | . | . | 5% | . | -30%
O=C(c1ccc2c(c1)N(Cc1c(F)cccc1Cl)C(=O)c1ccccc1S2)N1CCOCC1 | . | . | . | -15% | . | -3%
COc1ccc2c(c1)O[C@@H](c1cccc(C(F)(F)F)c1)[C@H](OC(=O)NS(=O)(=O)c1ccc(F)cc1)C2=O | . | . | 2% | . | . | 17%
N=c1oc2ccc(Br)cc2cc1C(=O)NCc1ccccc1 | 6% | -6% | . | -1% | 14% | .
O=C(NC(=S)Nc1ccccc1)c1cncc(C#Cc2ccccc2)c1 | 7% | 2% | . | -14% | 3% | .
C/C(=N\OC(=O)c1ccc(Cl)c(Cl)c1)c1sc(C)nc1C | -2% | -1% | 2% | 5.4µM* | 1% | -10%
COc1cc(SC)ccc1C(=O)N1CCn2c3c(c4cc(C)ccc42)CCCC31 (stereo unspecified) | . | . | . | -15% | . | 10%
O=C(/C=C/c1ccccc1F)c1cccc([N+](=O)[O-])c1 | -4% | -2% | -5% | 12µM* | ? | -3%
CCCCOc1cccc(C(=O)Nc2ccc(NC(=O)c3cccs3)cc2)c1 | -5% | -8% | . | -2% | 18% | .
Cc1ccc(NCC(=O)c2ccccc2)cc1Cl | -3% | -3% | -7% | ? | 16% | 18µM*
O=C(NCC1CCCO1)c1sc2ccccc2c1Cl (stereo unspecified) | ? | ? | 1% | 19µM* | ? | 13µM*
CCOc1ccc2nc(NC(=O)CN3CCN(C)CC3)sc2c1 | 10% | 6% | -3% | ? | 14% | 23%
